Holding throughout (experiment): PBM binding z-score (relative to random genomic background probes); higher = stronger binding; sequences stand for … in GC…GCGATTGACAGCGTAGAATGAAGG
In experiment [1] the test system is FXR:RXRa (NR concentration 270 nM, RXRa partner concentration 90 nM). The method, boiled down: (§1)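 Binding buffer was PBS pH 7.4 with 2% milk, 0.02% Triton X-100, 1 mM DTT, 0.2 mg/mL BSA and 0.4 mg/ml salmon testes DNA. In it, ligand-free nuclear receptor dimers were incubated 1 h on custom Agilent 4×180K protein-binding microarrays carrying double-stranded probes. Antibodies against each partner (one per run) detected binding, and z-scores were calculated against random background probes after regression normalization of scanned fluorescence.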

Experiment [2] concerns LXRa:RXRa (NR concentration 270 nM, RXRa partner concentration 90 nM). The method, boiled down:
as §1

The test system of experiment [3] is LXRa homodimer (NR concentration 270 nM). The method, boiled down: as §1
Experiment [4] deals with LXRb:RXRa (NR concentration 270 nM, RXRa partner concentration 90 nM). The method in brief: as §1
For experiment [5], the system named is LXRb homodimer (NR concentration 270 nM). The method, boiled down: as §1
Experiment [6] deals with PPARa:RXRa (NR concentration 270 nM, RXRa partner concentration 90 nM). The method in brief:
as §1

Experiment [7] concerns PPARg:RXRa (NR concentration 180 nM, RXRa partner concentration 90 nM). The method, boiled down: as §1
The test system of experiment [8] is PPARg:RXRa 270nM:90nM, anti-RXR (NR concentration 270 nM, RXRa partner concentration 90 nM). The method in brief:
as §1

The test system of experiment [9] is PPARg:RXRa 30nM:10nM, anti-RXR (NR concentration 30 nM, RXRa partner concentration 10 nM). The method, boiled down: as §1
Experiment [10] concerns PPARg:RXRa 90nM:30nM, anti-RXR (NR concentration 90 nM, RXRa partner concentration 30 nM). The method in brief: as §1
Experiment [11] concerns PPARg:RXRa DBDmut IVT, anti-RXR (DBD mutation: RXRa K156A/R161A, NR concentration 270 nM, RXRa partner concentration 90 nM). The method, boiled down:
as §1

In experiment [12] the test system is PPARg:RXRa IVT, anti-PPARg (NR concentration 270 nM, RXRa partner concentration 90 nM). The method, boiled down: as §1
In experiment [13] the test system is PPARg DBDmut:RXRa IVT, anti-PPARg (DBD mutation: PPARg1 K132A/R137A, NR concentration 270 nM, RXRa partner concentration 90 nM). The method, boiled down:
as §1

Experiment [14] concerns PPARg DBDmut IVT, anti-PPARg (DBD mutation: PPARg1 K132A/R137A, NR concentration 270 nM). The method, boiled down: as §1
In experiment [15] the test system is PPARg homodimer (NR concentration 180 nM). The method in brief:
as §1

Experiment [16] deals with PXR:RXRa (NR concentration 270 nM, RXRa partner concentration 90 nM). The method, boiled down: as §1
The test system of experiment [17] is PXR homodimer (NR concentration 270 nM). The method in brief:
as §1

In experiment [18] the test system is RARa:RXR (NR concentration 270 nM, RXRa partner concentration 90 nM). The method in brief:
as §1

For experiment [19], the system named is RARa homodimer (NR concentration 270 nM). The method in brief:
as §1

Experiment [20] relates to RARb:RXRa (NR concentration 270 nM, RXRa partner concentration 90 nM). The method, boiled down:
as §1

With TAGCCTAGGTCATTGGCCAGTATACCACGCGAAC, the PBM binding z-score in experiment [1] amounted to 4.93; in experiment [2], 3.34; in [3], 0.738; in experiment [4], 2.61; in [5], 0.254; in [6], 3.41. Moreover, the PBM binding z-score was found to be 2.4 in [7]; 2.49 in experiment [8]; 0.453 in experiment [9]; 1.44 in experiment [10]; 1.38 in [11]; 2.72 in experiment [12]. In addition, the PBM binding z-score is 0.244 in experiment [13]; -0.771 in [14]; 1.49 in experiment [15]; 1.56 in experiment [16]; -0.368 in [17]; 2.16 in experiment [18]. Moreover, the PBM binding z-score is -0.259 in experiment [19] and 3.57 in [20].
Turning to GCAGACAGGTGAAACGCTGGTAACTCAGGGTGGC, the PBM binding z-score in [1] is -0.319; in experiment [2] it was 0.0267; in experiment [3] it was -0.492; in experiment [4], -0.149; in experiment [5], -1.44; in experiment [6], 0.737. For the same sequence, the PBM binding z-score in experiment [7] is 0.389; in experiment [8], 0.0806; in experiment [9], -0.77; in experiment [10] it was -0.171; in experiment [11], 0.871; in experiment [12], 0.415. For the same sequence, the PBM binding z-score in experiment [13] is -0.505; in [14] it was -0.62; in experiment [15] it was -1.22; in experiment [16], -0.38; in experiment [17] it was -0.927; in [18] it was 0.0217. The PBM binding z-score in experiment [19] is -0.662; in experiment [20] it was 0.668.
Take CCTACTGGGCCAAGGTCATTAATCAGTCAAAGCA: the PBM binding z-score was 2.47 in [1]; 2.57 in [2]; 1.18 in [3]; 2.82 in experiment [4]; -0.0551 in experiment [5]; 3.71 in experiment [6]. The PBM binding z-score in [7] stood at 3.45; in experiment [8], 4.19; in [9] it was 1.47; in experiment [10], 3.23; in [11] it was 3.47; in experiment [12] it was 4.44. The PBM binding z-score in [13] stood at 0.31; in experiment [14], 0.133; in [15], 2.15; in experiment [16], 3.16; in [17], 1.21; in experiment [18], 3.39. Also, the PBM binding z-score came to 0.145 in experiment [19] and 3.29 in [20].
ATCTCTAGGTAAAGATAGTTCAGTGACTGCAAAT: the PBM binding z-score in experiment [1] turned out to be 0.289; in [2] it was 4.19; in experiment [3] it was 0.906; in experiment [4] it was 0.867; in experiment [5], 0.656; in experiment [6], 0.677. Also, the PBM binding z-score amounted to 0.174 in [7]; 0.437 in experiment [8]; 0.221 in experiment [9]; 0.0894 in [10]; 2.25 in [11]; 1.52 in [12]. The PBM binding z-score in experiment [13] was 1.25; in experiment [14], 0.496; in experiment [15], 0.972; in experiment [16], 1.06; in experiment [17], 0.522; in experiment [18], 0.54. Moreover, the PBM binding z-score in experiment [19] came out at 1.52; in experiment [20] it was 0.693.
TGAATGAGGTTAAAGATCAGGGACCGTGGCGTCG: the PBM binding z-score is 2.75 in experiment [1]; 2.5 in [2]; -0.345 in [3]; 1.45 in experiment [4]; 0.253 in experiment [5]; 4.71 in experiment [6]. The PBM binding z-score stood at 5.75 in experiment [7]; 6.16 in [8]; 5.21 in [9]; 6.9 in experiment [10]; 1.93 in experiment [11]; 3.65 in [12]. Besides, the PBM binding z-score is 0.741 in experiment [13]; 0.491 in experiment [14]; 1.52 in [15]; 1.94 in experiment [16]; -0.23 in experiment [17]; 2.91 in experiment [18]. In addition, the PBM binding z-score in experiment [19] is 0.149; in experiment [20], 1.96.
As for ACTTACGGGTCAAAGAGGTTATAGCACGCGTATA, the PBM binding z-score in experiment [1] stood at 6.96; in [2], 5.48; in experiment [3], 1.34; in [4], 4.61; in [5], 0.72; in experiment [6], 5.71. Moreover, the PBM binding z-score in experiment [7] turned out to be 5.28; in experiment [8], 5.31; in [9], 2.31; in experiment [10], 4.28; in [11], 3.17; in experiment [12] it was 3.85. Moreover, the PBM binding z-score was 1.03 in experiment [13]; 1.26 in experiment [14]; 3.6 in [15]; 4.91 in [16]; 2.73 in experiment [17]; 4.84 in experiment [18]. For the same sequence, the PBM binding z-score in [19] amounted to 1.4; in [20] it was 3.99.
As for GCTGCTAGGTCAGGTTGCTCAGCTAACGGGTACG, the PBM binding z-score in experiment [1] was 1.19; in experiment [2], 0.603; in experiment [3], -0.362; in [4], 0.238; in experiment [5] it was -0.468; in experiment [6], 1.3. In addition, the PBM binding z-score in experiment [7] was 0.32; in [8], 1.06; in experiment [9] it was -0.602; in experiment [10], 0.106; in [11], 2.92; in [12] it was 2.01. For the same sequence, the PBM binding z-score in experiment [13] was -0.97; in experiment [14], -0.836; in experiment [15] it was 0.251; in [16], -0.00315; in [17], -0.858; in experiment [18], 0.655. Besides, the PBM binding z-score is -0.624 in experiment [19] and 3.17 in experiment [20].

The values are drawn from the supplement of paper PMC6555819.
